HSF-1 act: increases HSF-1 driven luciferase reporter signal. NIH3T3-HGL HSF-1 luciferase reporter, MG132, 8 h; 100% = twice DMSO control signal. activation, % at 9 µM. actives 1.7% (n = 300,000). AID 504408;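 active means mean replicate activation of at least 50% with a set share of replicates each reaching 50%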;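 further: 0% = median of the neutral control wells and 100% = twice that signal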
HSF1 inh: HSF1 inhibition | NIH3T3-HGL HSE-luciferase, MG132-induced, luminescence 8 h; hits give low values | actives 0.77% (n = 300,000) | AID 2098 | activity change, negative = inhibition, % at 7.5 µM (by protocol);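 active means more than half of replicate wells show activity change below -50%, luminescence cut by over half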;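 further: luciferase reports HSF-1 transcriptional activity via heat shock element; 0% = median of DMSO wells and -100% = zero luminescence signal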
DAX1 inh: inhibits human nuclear receptor DAX1; HEK293 Gal4-DAX1 luciferase reporter, luminescence; inhibition, % at 6.75 µM; actives 0.99% (n = 340,000);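 active means inhibition above the mean over all tested compounds plus 3 SD, cut at about 4.2% in these data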;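 further: 0% = DAX1-transfected cells with DMSO and 100% = empty-vector control cells with DMSO; inhibition shows as a rise in luminescence from relieved DAX1 repression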
Target sequence (P51843 207-470 limits assumed): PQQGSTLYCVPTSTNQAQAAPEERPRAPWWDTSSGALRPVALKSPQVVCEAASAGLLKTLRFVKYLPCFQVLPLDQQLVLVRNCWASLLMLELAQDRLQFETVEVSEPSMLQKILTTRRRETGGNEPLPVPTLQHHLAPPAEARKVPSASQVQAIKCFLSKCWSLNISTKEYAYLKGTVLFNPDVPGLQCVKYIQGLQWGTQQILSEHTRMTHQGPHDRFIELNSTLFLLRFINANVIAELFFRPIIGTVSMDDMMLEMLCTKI
HSP90 refold inh: HSP90 refolding inhibition in rabbit reticulocyte lysate | luciferase refolding luminescence, 3 h | inhibition, % at 5.6 µM | actives 0.91% (n = 290,000) | AID 1789;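 active means inhibition above the screen-wide mean plus 3 SD, computed separately per campaign, cut at about 16% in these data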;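 further: 0% = DMSO wells and 100% = 60 µM geldanamycin wells; inhibitors lower the luminescence because luciferase stays unfolded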
GAA850 FXN act: frataxin GAA850 promoter activation; AID 540364; activation, % at 6 µM; HEK293 lucGAA850 FXN promoter luciferase reporter, 24 h; percent of 10 µM SAHA response; actives 0.56% (n = 360,000);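 active means activation above the average of all compounds screened plus 3 SD, cutoff fixed separately per campaign, cut at about 7.5% in these data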;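 further: 0% = DMSO wells and 100% = 10 µM SAHA wells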
AHR activator: activates the human aryl hydrocarbon receptor; P35869; AHR-responsive luciferase reporter cells, luminescence; activation, % at 5 µM; actives 2.5% (n = 320,000); in the data active means activation above about 47%;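 further: 0% = vehicle wells and 100% = reference agonist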
* marks the source's active call; other numbers are inactive results; . = no result given; ! = repeats disagree. Hits are enriched below; roughly 5.9% of the tested compounds scored in any of these assays.

SMILES	HSF-1 act	HSF1 inh	DAX1 inh	HSP90 refold inh	GAA850 FXN act	AHR activator
O=S(=O)(Nc1cccc(-n2cnnn2)c1)c1cc(Cl)ccc1Cl	-91.2	-88.0*	0.5	1.9	1.5	17.2
Cc1ccc(S(=O)(=O)N(C)C)cc1NC(=S)N(C)C1CCN(C)CC1	54.6*	5.8	1.4	2.4	-0.4	1.9
CC1=CC2C(C3C=CC2(C)C(=O)C3(C)O)C(C)(O)C1=O (stereo not given)	.	.	0.0	.	-1.4	.
CCOC(=O)C1=NN(c2cccc(Cl)c2)C2=NC(C)=C(C(=O)OC)C(c3cccs3)N12 (stereo not given)	33.4	24.4	5.6*	5.5	0.7	-1.7
Cc1cc2oc(C(=O)N(Cc3ccccc3)c3ccccn3)cc(=O)c2cc1Cl	1.4	9.0	.	2.1	1.4	5.6
COCCN(C(=O)COC(=O)c1cccs1)c1c(N)n(Cc2ccccc2)c(=O)[nH]c1=O	0.8	1.4	-0.1	-3.2	0.2	6.7
Cn1ccnc1SCC(=O)c1c[nH]c2ccccc12	13.9	16.1	2.4	0.2	5.8	69.9*
C#CCn1c(=NC(=O)c2ccc(S(=O)(=O)N3CCCc4ccccc43)cc2)sc2cc(S(N)(=O)=O)ccc21	53.4*	5.6	-2.6	2.2	-0.7	2.9
O=C(Nc1ccc(OC(F)(F)F)cc1)c1cnc2n(c1=O)CCS2	10.2	3.7	1.8	.	-0.2	66.5*
CCOCCCNC(=O)c1cc2c(-c3ccc(Cl)cc3)nn(C)c2s1	17.1	3.2	-1.6	-3.0	-2.0	56.1*
CCOC(=O)[C@H]1[C@H]2COc3cc(OC)ccc3[C@@H]2N2C(=O)CN(Cc3ccc(C)cc3)C(=O)[C@@]12C	.	.	0.3	.	0.8	-1.4
CC1(C)CC(=O)/C(=N/Nc2ccc(Cl)cc2)CO1	-14.5	-1.2	4.5*	-4.1	5.3	29.1
COc1cc(/C=N/N(C)c2ccccc2)cc(Cl)c1O	-6.0	-9.2	0.1	-1.4	4.5	52.3*
COc1ccccc1NC(=O)c1cnc2n(c1=O)CCS2	18.8	8.7	-0.2	0.3	2.8	66.6*
O=C(Nn1c(-c2ccccc2)nc2ccccc2c1=O)c1ccco1	-7.1	-6.8	-0.8	-2.0	-0.1	58.2*
O=C(NCCc1ccccc1)c1c[nH]c2ccccc2c1=O	.	.	0.7	.	1.7	.
CCc1ccc2c(c1)C(c1ccncc1)=NNC(c1ccccc1)=N2	15.1	5.1	-0.3	-3.3	2.3	6.1
Nc1ncnc(Oc2cccc(C(F)(F)F)c2)c1[N+](=O)[O-]	46.4	28.7	0.1	1.8	-3.6	7.1
CCOC(=O)CN1C=C(c2ccc3ccccc3n2)C(C[N+](=O)[O-])c2ccccc21 (stereo not given)	93.8*	58.8	-0.1	-0.1	3.6	66.9*
Cc1cccc(NC(=O)c2cnc3n(c2=O)CCS3)c1	.	.	1.4	-0.8	7.3	5.2
Cc1cccc(C(=O)O/N=C(\N)c2ccc(Cl)cc2)c1	31.5	11.0	0.8	-6.4	4.5	55.2*
S=c1sc2c(Cl)ncnc2n1-c1ccccc1	565.5*	477.7	-3.0	-2.7	2.9	.
Cc1ccc(NC2=C(Cl)C(=O)OC2NC(=O)c2ccccc2)cc1 (stereo not given)	5.0	8.0	0.8	-2.1	0.0	2.7
O=C(Nc1ccc(NC(=O)c2ccco2)cc1)c1ccc2c(c1)OCCO2	0.1	0.2	.	1.4	-7.5	-6.5
CCOc1ccc(NC(=O)c2cccnc2C(=O)O)cc1	-67.5	-65.8*	1.1	-3.0	-2.9	2.5
SMILES	HSF-1 act	HSF1 inh	DAX1 inh	HSP90 refold inh	GAA850 FXN act	AHR activator
O=C(NCCc1c[nH]c2ccccc12)c1ccc(Cl)cc1	58.8*	34.8	0.4	2.1	3.1	4.0
O=C(N/N=C/c1coc2ccccc2c1=O)c1ccc(Cl)cc1	-2.6	1.2	0.8	15.8	-0.7	10.8
CCOc1ccc(NC(=O)c2ccccc2O)cc1	101.8*	58.8	-1.0	1.1	0.0	1.1
O=C(CC(=O)c1ccccc1[N+](=O)[O-])c1ccccc1	-76.0	-69.8*	.	.	.	18.2
CN(Cc1c(F)cccc1Cl)C(=O)c1ccc(NC(=O)CC2SC(N3CCCCC3)=NC2=O)cc1 (stereo not given)	.	.	-0.3	.	3.1	2.4
Cc1cc(C)n2nc(N)c(N=Nc3ccccc3)c2n1	19.9	0.8	-0.6	-5.6	1.1	60.4*
CNC(=O)c1ccsc1NC(=O)c1ccc(Cl)s1	-72.3	-66.2*	-0.3	-4.1	1.4	66.2*
O=[N+]([O-])c1cccc(/C=N/Nc2nc(C(Cl)(Cl)Cl)nc3ccccc23)c1	-2.9	-1.2	0.5	-1.5	2.0	54.1*
O=[N+]([O-])c1ccc(Nc2ccccc2)c2nonc12	-9.8	-4.3	0.8	-0.5	-0.9	2.1
CCN(CC)CCCC(C)n1c(C)cc(C(=O)NS(=O)(=O)c2ccc(C)cc2)c1C (stereo not given)	.	.	0.0	.	0.5	.
CCOc1ccc2nc(NCCNC(=O)C(C)C)c(C)cc2c1	-0.3	1.8	-0.8	-3.7	2.5	47.7*
CCn1c(=O)cc(OCC(=O)N2CCCCCC2)c2ccccc21	9.6	10.8	1.9	-1.4	-0.3	24.3
CC(=O)Nc1ccc2c(c1)OCCO2	6.4	-0.5	0.3	-1.1	-1.5	6.7
CC(=Nc1ccccc1)C1=C(O)CCCC1=O	62.7*	9.5	5.2*	3.0	0.1	-2.3
Cc1ccc(/C=N/NC(=O)c2ccc3c(c2)OCCO3)s1	-11.5	-5.8	3.6	11.2	-2.5	37.1
Cn1c(N2CCOCC2)c(/C=N/O)c2ccccc21	-3.3	-6.2	7.5*	-0.3	2.0	46.3
C/C(=N\OCC(=O)OCC(=O)N(C)c1ccccc1)c1ccc2c(c1)OCO2	.	.	-0.1	.	-0.2	2.5
CCn1nc(NC(=O)c2ccccn2)c2cc3cc(C)ccc3nc21	.	.	-0.4	15.3	1.1	71.4*
CCCOC1CCCN(C(=O)CCc2nnc(Cc3cccc(C)c3)o2)C1 (stereo not given)	63.1*	30.2	3.1	-2.3	4.8	3.8
O=C(CCc1nc(-c2cccs2)no1)NCc1ccc(F)cc1Cl	-88.4	-85.5*	0.7	2.1	0.7	0.7
Cc1cccc2cc(CN(Cc3ccccc3)C(=O)N3CCOCC3)c3nnnn3c12	.	.	.	-1.3	.	.
Clc1ccccc1N1CCN(c2ncnc3nc[nH]c23)CC1	7.6	-3.1	-1.2	58.2*	0.5	-7.9
COc1cc(NC(=O)c2ccccc2-c2ccccc2)cc(OC)c1OC	6.2	-3.1	.	3.4	.	2.3
COc1ccc(Nc2nc(N)nc(CSc3nccn3C)n2)cc1	54.9*	8.9	0.8	2.5	7.0	33.7
